# Source: the supplement of paper PMC6555819
# Tested on: VDR:RXRa (NR concentration 270 nM, RXRa partner concentration 90 nM)
# Test: PBM binding z-score (relative to random genomic background probes); higher = stronger binding; sequences stand for … in GC…GCGATTGACAGCGTAGAATGAAGG
# Description: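 Protein-binding microarray (Agilent 4x180K custom design, double-stranded 60-nt probes: 5' GC cap, 34-nt variable region, 24-nt constant primer region; full probe sequence given). Purified or IVT nuclear receptor:RXRα heterodimers (3:1 NR:RXRα, mostly 270:90 nM) or homodimers were incubated for 1 h in PBS with 2% milk and no ligand, then detected with Alexa488 antibodies. Fluorescence from o1-orientation probes (~5 replicates averaged) was converted to z-scores against 500 random hg19 background probes. Variable regions are seed direct-repeat (DR0–DR5) sites, all their single-nucleotide variants and half-site ablations.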
row,Sequence,PBM binding z-score
1,CCTATTAGTTTACCATAAGGGCAACCGAAGCTCG,0.484
2,AGAACGAGGGCACGCTGCGTTGATAGCAGAGTAG,0.741
3,CCACACAGGTGAAAGGTAACTCAGTCTGGTACGC,1.05
4,CCTTACGGGACACTCCAGGTTATAGCATCGGAGT,-0.0817
5,TCTTGTAGATCAGAAGGTTAAGAAAGCTGGCCAA,0.671
6,CCTTACGGGTCAAGGTCATAGCACGGGTGGTACG,5.14
7,ACTATTAGTTGAGACGAGGGCACCCGATAGGTTG,0.529
8,CAAACTAGGTTAAAGGTCAAAGTCGAGCCAACCA,5.47
9,TATACAGGGTCAAAGTCCAGAGTACGAATGTCGA,5.09
10,CGAACTAGGTCAGAACAGGACAGAGAAGGATGAT,0.496
11,TGAATGAGGTTAAAGATCGGGGAACGTGGCGTCG,1.61
12,ATCTCTAGGTAACAAGTTCAGTGATAGAGAGGAC,1.91
13,TTACCCAGGTGAGCTGAGGTCGTTGATCCAACTC,2.93
14,TCTATTAGTTGAAGGCCAACCGACGAGTCCGTTT,1.02
15,TCTAGCAGGCCACAGGGTCACTCAAGAGGTACGG,2.93
16,ACTAGCAGGCCAAGGGTTACTCAAGATTAGTCCG,0.0944
17,CCTACTGGGCCACCAGGTCATTGATATCAACGTT,1.97
18,TCATATAGGTAAAGGTGAAAGGCGAACGATATGA,1.14
19,ATCGCAAGGTCGACGAGGTGAGTATACACCGTTT,4.11
20,CCTAGTAGGCCAGGGTCACTCAAGCATTTCGCTT,2.7

row,Sequence,PBM binding z-score
1,GTACCAAGGTGAATAGGGCGTTGATGAGTAGGCG,-0.176
2,AGAATGAGGTTACAAAAGATCAGGGAAACGCTTG,1.24
3,GATACAGGGTCAAGGCCACAGTACGCGTATTGAT,4.2
4,TCTTGTAGATCAGCAGGTAAAGAAAGCTGGCCAA,-0.142
5,TGAATGAGGTGATAAGATCAGGGAACGTTGCAAA,-0.169
6,TCGACTAGGTTACCAATGGGGCATTCAGCTTTCT,0.439
7,AGAATGATGTTATACGTAGATCAGGGAAGAAAGT,-0.209
8,ATCGAAGGGTCGACGAGGTGAGTATACACCGTTT,4.01
9,TCGAGTAGGTTAGGGGCATTCAAAATGGCGTCGA,0.856
10,ATGTGTAGGTTAGCTGGGGTCATTCAGACTAGGC,6.24
11,TCGAGAAGGTTAGGGGCATTCAGAATGGCGTCGA,1.12
12,ATCTCTAGGTAAAAGTTCAGTGAGTCCCGAGGAT,2.09
13,TAGCCTAGGTCAGATCGGGCAAGTATACGCTATA,0.761
14,ATATGTAGGTTATGGGTCATTCAGGTTGGTTCGC,4.33
15,CAAACTAGGTCTAGGTCAAAGTCGGTTTGTGCCA,1.84
16,CCTTAAGGGTCAAGGTTATAGCACGGGTGGTACG,4.72
17,TCGAGTAGCTTACCAATGGGGCATTCAGCTTTCT,-0.487
18,GGAACGATGGCATTCGAGTTGATAGCATGGCGAT,-0.32
19,GGAACGAGGGCCTTCGAGTTGATAGCATGGCGAT,-0.0234
20,TCATATGGGTAATACAGGTGAAAGTCGGCATCTA,0.677
